Data reported in PubChem BioAssay (NCI).
The panel holds about 79,000 compounds, 15% with a hit somewhere; the sample as a whole holds those more often. The source made the active and inactive calls. Cut-off read from the data, not from the text of the source: active = growth inhibition above about 70%; inactive = the rest.

Legend:
[1] = NCI Yeast Anticancer Drug Screen. Data for the wt1 strain (AID 149);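 note: 0% = growth of vehicle-treated wt1 cultures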; details: S. cerevisiae wt1 strain (SPY 50644) growth inhibition, hits give high values
Procedure, shortened: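 Compounds are added to wt1 yeast cultures. Growth is then measured. Inhibition is expressed relative to vehicle-treated controls.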

[2] = NCI Yeast Anticancer Drug Screen. Data for the rad50EPP+ strain (AID 151);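 note: 0% = growth of vehicle-treated control cultures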; details: S. cerevisiae rad50 mutant strain, hits give high values
Procedure, shortened: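 Genetically defined yeast (rad50EPP+, DNA damage repair alteration) is grown with compound, and inhibition of growth is expressed relative to vehicle-treated controls.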

[3] = NCI Yeast Anticancer Drug Screen. Data for the mgt1 strain (AID 153); details: S. cerevisiae mgt1 mutant growth inhibition, hits give high values
Procedure, shortened: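 In the mgt1 strain, test compounds were added and growth inhibition was determined relative to vehicle-treated controls.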

[4] = NCI Yeast Anticancer Drug Screen. Data for the rad50 strain (AID 155);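 note: 0% = growth of vehicle-only cultures of the same strain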; details: S. cerevisiae rad50 strain growth inhibition, hits give high values
Procedure, shortened: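 Inhibition values express reduced yeast growth in compound-treated cultures relative to vehicle-treated controls.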

[5] = NCI Yeast Anticancer Drug Screen. Data for the mec2-1 strain (AID 157); details: S. cerevisiae mec2-1 strain, hits give high values
Procedure, shortened: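 Each compound was tested on mec2-1 yeast, a strain altered in DNA damage repair or cell cycle control. Growth inhibition is reported relative to vehicle.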

[6] = NCI Yeast Anticancer Drug Screen. Data for the rad14 strain (AID 159);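 note: 0% = growth of vehicle-treated control cultures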; details: S. cerevisiae rad14 strain growth inhibition, hits give high values
Procedure, shortened: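 A mutant yeast strain defective in DNA damage repair is treated with compound; inhibition of its growth is scored against untreated, vehicle-exposed cultures.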

[7] = NCI Yeast Anticancer Drug Screen. Data for the sgs1 mgt1 strain (AID 161);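 note: 0% = growth of cultures given vehicle only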; details: S. cerevisiae sgs1 mgt1 strain, hits give high values
Procedure, shortened: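 Mutant yeast exposed to compound; growth scored against vehicle-only wells.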

[8] = NCI Yeast Anticancer Drug Screen. Data for the CLN2oe strain (AID 163);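 note: 0% = growth of vehicle-only control cultures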; details: S. cerevisiae CLN2oe strain, hits give high values
Procedure, shortened: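 First, the altered yeast strain was treated with each compound; second, its growth was measured; finally, inhibition was derived by comparison with vehicle controls.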

[9] = NCI Yeast Anticancer Drug Screen. Data for the bub3 strain (AID 167); details: S. cerevisiae bub3 mutant strain, hits give high values
Procedure, shortened: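 Steps: expose the mutant yeast strain to compound; grow alongside vehicle-treated cultures; measure growth; express inhibition against the vehicle cultures.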

[10] = NCI Yeast Anticancer Drug Screen. Data for the wt2 strain (AID 169);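 note: 0% = growth of vehicle-treated yeast cultures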; details: S. cerevisiae wt2 strain growth inhibition, hits give high values
Procedure, shortened: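 The panel's yeast strains carry defined changes in DNA repair or cell cycle genes. Each strain is grown with compound, and growth loss is scored relative to vehicle.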

[11] = NCI Yeast Anticancer Drug Screen. Data for the mlh1 strain (AID 171);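 note: 0% = growth of vehicle-treated control cultures of the same strain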; details: S. cerevisiae mlh1 strain growth inhibition, hits give high values
Procedure, shortened: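 Inhibition values reflect reduced yeast growth in the presence of compound, referenced to vehicle controls, using a strain chosen for its alteration in DNA repair or cell cycle control.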

[12] = NCI Yeast Anticancer Drug Screen. Data for the sgs1 strain (AID 173);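 note: 0% = growth of vehicle-only control cultures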; details: S. cerevisiae sgs1 mutant, hits give high values
Procedure, shortened: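 Vehicle-treated cultures served as reference for growth inhibition of a yeast strain altered in DNA damage repair or cell cycle control after compound exposure.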

[13] = NCI Yeast Anticancer Drug Screen. Data for the mlh1 rad18 strain (AID 175); details: S. cerevisiae mlh1 rad18 strain growth inhibition, hits give high values
Procedure, shortened: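 Inhibition values reflect reduced growth of mutant yeast versus vehicle-treated controls following compound exposure; the mutations affect DNA damage repair.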

[14] = NCI Yeast Anticancer Drug Screen. Data for the rad18 strain (AID 177); details: S. cerevisiae rad18 mutant growth inhibition, hits give high values
Procedure, shortened: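 Steps: expose repair-mutant yeast to compound; measure growth; express as inhibition relative to vehicle control.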

[15] = NCI Yeast Anticancer Drug Screen. Data for the cln2 rad14 strain (AID 165);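 note: 0% = growth equal to vehicle treated cultures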; details: S. cerevisiae cln2 rad14 strain, hits give high values
Procedure, shortened: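 Test compounds were added to cln2 rad14 yeast cultures; inhibition of growth was then determined by comparison with vehicle treatment.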

[16] = at 5.0 µM (retest, dose inferred, filed as 0.5)
[17] = at 50.0 µM (retest, dose inferred, filed as 5.0)

Measured: growth inhibition

O=C1c2ccccc2C(=O)C1C(c1ccc(F)cc1)C1C(=O)c2ccccc2C1=O
active: [1]; at 100.0 µM 85% | [2]; at 100.0 µM 75% | [3]; at 100.0 µM 76% | [4]; at 50.0 µM 77.5% | [4]; at 100.0 µM 88% | [5]; [17] 81% | [5]; at 50.0 µM 75% | [5]; at 100.0 µM 83% | [6]; at 100.0 µM 82% | [8]; at 100.0 µM 86% | [9]; [17] 87% | [9]; at 50.0 µM 79% | [9]; at 100.0 µM 83% | [10]; at 100.0 µM 81% | [11]; at 100.0 µM 82% | [12]; at 100.0 µM 89% | [13]; [17] 74% | [13]; at 50.0 µM 72.1% | [14]; at 100.0 µM 88%
inactive: [1]; at 1.2 µM 9% | [1]; at 3.7 µM 10% | [1]; at 11.0 µM 7% | [1]; at 33.0 µM 18% | [2]; at 1.2 µM -8% | [2]; at 3.7 µM 8% | [2]; at 11.0 µM 21% | [2]; at 33.0 µM 61% | [3]; at 1.2 µM 0% | [3]; at 3.7 µM -11% | [3]; at 11.0 µM -17% | [3]; at 33.0 µM 5% | [4]; at 1.2 µM 13% | [4]; at 3.7 µM 5% | [4]; [16] 21% | [4]; at 11.0 µM 7% | [4]; at 33.0 µM 28% | [4]; [17] 46% | [5]; at 1.2 µM -13% | [5]; at 3.7 µM -6% | [5]; [16] -14% | [5]; at 11.0 µM -14% | [5]; at 33.0 µM 6% | [6]; at 1.2 µM -20% | [6]; at 3.7 µM -20% | [6]; at 11.0 µM -52% | [6]; at 33.0 µM 0% | [7]; [16] 2% | [7]; [17] 41% | [7]; at 50.0 µM 56.2% | [8]; at 1.2 µM 6% | [8]; at 3.7 µM 0% | [8]; at 11.0 µM -1% | [8]; at 33.0 µM 34% | [9]; at 1.2 µM -18% | [9]; at 3.7 µM -33% | [9]; [16] 17% | [9]; at 11.0 µM -34% | [9]; at 33.0 µM -17% | [10]; at 1.2 µM 1% | [10]; at 3.7 µM 2% | [10]; at 11.0 µM 1% | [10]; at 33.0 µM 22% | [11]; at 1.2 µM -17% | [11]; at 3.7 µM -15% | [11]; at 11.0 µM -16% | [11]; at 33.0 µM 5% | [12]; at 1.2 µM 11% | [12]; at 3.7 µM 25% | [12]; at 11.0 µM 41% | [12]; at 33.0 µM 54% | [13]; [16] 8% | [14]; at 1.2 µM -2% | [14]; at 3.7 µM -7% | [14]; at 11.0 µM 1% | [14]; at 33.0 µM 26%

COC1=C(N=[N+]=[N-])C(=O)c2ncccc2C1=O
inactive: [1]; at 1.2 µM 3% | [1]; at 3.7 µM 6% | [1]; at 11.0 µM 10% | [1]; at 33.0 µM 52% | [2]; at 1.2 µM 31% | [2]; at 3.7 µM 60% | [3]; at 1.2 µM 10% | [3]; at 3.7 µM 7% | [3]; at 11.0 µM 31% | [4]; at 1.2 µM 56% | [5]; at 1.2 µM 6% | [5]; at 3.7 µM 38% | [5]; [16] 38% | [5]; at 11.0 µM 68% | [6]; at 1.2 µM -2% | [6]; at 3.7 µM 10% | [6]; at 11.0 µM 44% | [7]; [16] 42% | [8]; at 1.2 µM -5% | [8]; at 3.7 µM 13% | [8]; at 11.0 µM 26% | [8]; at 33.0 µM 69% | [15]; [16] 24% | [9]; at 1.2 µM 7% | [9]; at 3.7 µM 18% | [9]; [16] -4% | [9]; at 11.0 µM 18% | [10]; at 1.2 µM -55% | [10]; at 3.7 µM -12% | [10]; at 11.0 µM 49% | [11]; at 1.2 µM 10% | [11]; at 3.7 µM 6% | [11]; at 11.0 µM 21% | [12]; at 1.2 µM 8% | [12]; at 3.7 µM 30% | [12]; at 11.0 µM 56% | [13]; [16] 69% | [14]; at 1.2 µM 60%
active: [1]; at 100.0 µM 92% | [2]; at 11.0 µM 89% | [2]; at 33.0 µM 94% | [2]; at 100.0 µM 95% | [3]; at 33.0 µM 81% | [3]; at 100.0 µM 94% | [4]; at 3.7 µM 84% | [4]; [16] 86% | [4]; at 11.0 µM 93% | [4]; at 33.0 µM 94% | [4]; [17] 95% | [4]; at 50.0 µM 82.2% | [4]; at 100.0 µM 95% | [5]; at 33.0 µM 93% | [5]; [17] 94% | [5]; at 50.0 µM 85.5% | [5]; at 100.0 µM 96% | [6]; at 33.0 µM 91% | [6]; at 100.0 µM 96% | [7]; [17] 93% | [7]; at 50.0 µM 82.3% | [8]; at 100.0 µM 95% | [15]; [17] 93% | [15]; at 50.0 µM 80.5% | [9]; at 33.0 µM 72% | [9]; [17] 88% | [9]; at 50.0 µM 78% | [9]; at 100.0 µM 94% | [10]; at 33.0 µM 92% | [10]; at 100.0 µM 95% | [11]; at 33.0 µM 80% | [11]; at 100.0 µM 94% | [12]; at 33.0 µM 84% | [12]; at 100.0 µM 94% | [13]; [17] 95% | [14]; at 3.7 µM 89% | [14]; at 11.0 µM 94% | [14]; at 33.0 µM 96% | [14]; at 100.0 µM 96%

CCCCOc1ccc(Nc2c3ccccc3nc3ccccc23)cc1
inactive: [1]; at 1.2 µM -12% | [1]; at 3.7 µM -24% | [1]; at 11.0 µM 69% | [2]; at 1.2 µM 13% | [3]; at 1.2 µM -27% | [3]; at 3.7 µM -13% | [4]; at 1.2 µM 41% | [4]; [16] 50% | [5]; at 1.2 µM -24% | [5]; at 3.7 µM -37% | [5]; [16] 12% | [5]; at 11.0 µM 68%
active: [1]; at 33.0 µM 98% | [1]; at 100.0 µM 83% | [2]; at 3.7 µM 71% | [2]; at 11.0 µM 91% | [2]; at 33.0 µM 94% | [2]; at 100.0 µM 78% | [3]; at 11.0 µM 86% | [3]; at 33.0 µM 99% | [3]; at 100.0 µM 78% | [4]; at 3.7 µM 79% | [4]; at 11.0 µM 93% | [4]; at 33.0 µM 98% | [4]; [17] 96% | [4]; at 50.0 µM 90.7% | [4]; at 100.0 µM 85% | [5]; at 33.0 µM 97% | [5]; [17] 89% | [5]; at 50.0 µM 88%
